Inconclusive results are not listed. Active and inactive are the calls of the source. Rule for the calls, unless noted: active = hit-call score of the fitted dose curve at least 0.9, where 1 is the maximum; inconclusive = response in the unintended direction; inactive = score below 0.9.

In experiment [1] the target is human Aurora Kinase A - serine/threonine-protein Kinase 6 (AurA), AURKA (gene 6790) (UniProt O14965). Description: NVS_ENZ_hAurA: NovaScreen (NVS) Enzymatic Assay for human Aurora Kinase A - serine/threonine-protein Kinase 6 (AurA) (AID 2283142). In outline:
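Cell-free enzymatic assay with human Aurora A, 1 hour after dosing. Fluorescent substrate turnover detected after electrophoretic mobility shift separation of substrate and product. Screened at 25 uM, actives retested in concentration-response up to 50 uM.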

The target of experiment [2] is human Phosphatase and Tensin Homolog (PTEN), PTEN (gene 5728) (UniProt P60484). Description: NVS_ENZ_hPTEN: NovaScreen (NVS) Enzymatic Assay for human Phosphatase and Tensin Homolog (PTEN) (AID 2283203). The gist of the method: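 Cell-free recombinant human PTEN with fluorescent substrate; product separated by electrophoretic mobility shift and read by fluorescence 1 h after dosing. Primary screen in duplicate at 25 uM, actives followed in concentration series versus DMSO.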

For experiment [3], the target named is rat Oxytocin Receptor (OXT), Oxtr (gene 25342) (UniProt P70536). Nature of the experiment: NVS_GPCR_rOXT: NovaScreen (NVS) G Protein-Coupled Receptor Assay for rat Oxytocin Receptor (OXT) (AID 2283330). In outline:
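Radioligand displacement on rat uterine membranes, 1 h incubation, filter-based scintillation counting. Chemicals were screened in duplicate at 25 uM, and those passing threshold were retested in concentration-response up to 50 uM. Loss of binding was fitted versus DMSO.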

Experiment [4] addresses human Epidermal Growth Factor Receptor (EGFR), EGFR (gene 1956) (UniProt P00533). Nature of the experiment: NVS_ENZ_hEGFR: NovaScreen (NVS) Enzymatic Assay for human Epidermal Growth Factor Receptor (EGFR) (AID 2283151). In outline:
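Cell-free kinase assay, fluorescence plus electrophoretic mobility shift separating substrate and product, read 1 hour after dosing; loss of signal vs DMSO. Duplicate screen at 25 uM, then concentration-response to 50 uM.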

In experiment [5] the target is human Fibroblast Growth Factor Receptor 1 (FGFR1), FGFR1 (gene 2260) (UniProt P11362). Description: NVS_ENZ_hFGFR1: NovaScreen (NVS) Enzymatic Assay for human Fibroblast Growth Factor Receptor 1 (FGFR1) (AID 2283159).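 For AC50: hits lower the signal so potencies describe inhibitors of the kinase.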 In outline: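 Cell-free recombinant kinase with fluorescent substrate, product separated by electrophoretic mobility shift; read 1 hour after dosing, loss of signal relative to DMSO. Initial screen in duplicate at 25 uM, actives followed in concentration series.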

For experiment [6], the target named is human Protein Tyrosine Phosphatase Non-receptor Type 2 (PTPN2), PTPN2 (gene 5771) (UniProt P17706). Description: NVS_ENZ_hPTPN2: NovaScreen (NVS) Enzymatic Assay for human Protein Tyrosine Phosphatase Non-receptor Type 2 (PTPN2) (AID 2283207). In outline: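 Cell-free recombinant enzyme with fluorescent substrate, product separated by electrophoretic mobility shift; read 1 h after dosing. Primary screen single concentration (25 uM) in duplicate; actives followed in concentration series; loss of signal versus DMSO.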

Experiment [7] concerns the target human Tyrosine Protein Kinase Receptor Tie-2 (Tie2), TEK (gene 7010) (UniProt Q02763). Description: NVS_ENZ_hTie2: NovaScreen (NVS) Enzymatic Assay for human Tyrosine Protein Kinase Receptor Tie-2 (Tie2) (AID 2283225). In outline:
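Recombinant human Tie2 kinase activity was read cell-free by fluorescence with electrophoretic mobility shift, 1 hour after dosing. The screen used 25 uM in duplicate, then concentration-response up to 50 uM. Signal loss was scored against DMSO.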

In experiment [8] the target is human NIMA (Never In Mitosis Gene A)-Related Kinase 2 (NEK2), NEK2 (gene 4751) (UniProt P51955). Nature of the experiment: NVS_ENZ_hNEK2: NovaScreen (NVS) Enzymatic Assay for human NIMA (Never In Mitosis Gene A)-Related Kinase 2 (NEK2) (AID 2283188). The gist of the method:
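Cell-free NEK2 enzyme activity after 1 h exposure, read by fluorescence with electrophoretic mobility shift separating substrate and product. Primary screen in duplicate at 25 uM; actives then run as concentration series. Loss of signal versus DMSO scored.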

The target of experiment [9] is human Raf-1 Proto-Oncogene, serine/threonine Kinase (RAF1), RAF1 (gene 5894) (UniProt P04049). Description: NVS_ENZ_hRAF1: NovaScreen (NVS) Enzymatic Assay for human Raf-1 Proto-Oncogene, serine/threonine Kinase (RAF1) (AID 2283216). The gist of the method: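 Cell-free recombinant kinase with specific fluorescent substrate, product separated by electrophoretic mobility shift; read 1 h after dosing. Primary screen at 25 uM in duplicate; hits then run in concentration-response up to 50 uM, fitted as loss of signal versus DMSO.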

A short description of experiment [10]: ATG_M_32_XSP2: Attagene TRANS-FACTORIAL Multi-Species (XSP2) HepG2 Assay for M19 Transcription Factor (Internal Marker) (AID 2283826). In outline: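 Transfected HepG2 (multiplexed GAL4-UAS reporters), 24 h chemical exposure, 3 nM 6-alpha-fluorotestosterone + 1.5 nM norgestrel added. RNA → oligo(dT) RT → PCR → 6-FAM primer extension → HpaI cut → CE. Fitted upward vs DMSO.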

For experiment [11], the target named is rat Adenylate Cyclase, Forskolin Stimulated, Adcy5 (gene 64532) (UniProt Q04400). Nature of the experiment: NVS_ENZ_rACFSKBinding: NovaScreen (NVS) Enzymatic Assay for rat Adenylate Cyclase, Forskolin Stimulated (AID 2283232). The gist of the method:
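Rat forebrain membrane preparation, cell-free, read 1 h after dosing by filter-based scintillation counting. Primary screen in duplicate at 25 uM; actives (e.g. ≥30% inhibition) rerun in concentration-response up to 50 uM; fit versus DMSO.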

The target of experiment [12] is Norway rat Vesicular Monoamine Transporter (VMAT2), neurotransmitter transporter, Slc18a2 (gene 25549) (UniProt Q01827). Nature of the experiment: NVS_TR_rVMAT2: NovaScreen (NVS) Transporter Assay for Norway rat Vesicular Monoamine Transporter (VMAT2), neurotransmitter transporter (AID 2283376).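 Note: actives lower the bound radioligand signal below the DMSO level.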 In outline:
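Tissue: rat forebrain extract. Format: competitive radioligand binding, cell-free. Timepoint: 1 h. Readout: filter radiodetection/scintillation. Screen: 25 uM in duplicate, then concentration series for actives. Baseline: DMSO.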

Experiment [13] can be described thus: Tanguay_ZF_120hpf_MUSC: Oregon State University Tanguay Lab 120 Hour Post-fertilization zebrafish Assay for Muscle Malformation (AID 2284401; active = hit-call score of the fitted dose curve at least 0.9, where 1 is the maximum; inactive = score below 0.9). In outline: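 Dechorionated Tropical 5D wild-type zebrafish embryos exposed statically from 6 to 120 hpf at 28C, one per well, in 0.64% DMSO. Muscle malformation scored present/absent by brightfield microscopy at 120 hpf, fitted against DMSO.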

For experiment [14], the target named is Bile acid receptor (Homo sapiens) (UniProt Q96RI1). Nature of the experiment: NVS_NR_hFXR_Agonist: NovaScreen (NVS) Nuclear Receptor Binding Assay for human Farnesoid X Receptor Agonism (FXR) (AID 2283347). The gist of the method: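 Cell-free TR-FRET binding assay with extracted human FXR protein, agonist format, read 1 h after dosing. Primary screen at 25 uM single concentration in duplicate, actives retested in concentration series; gain of signal versus DMSO.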

Experiment [15] addresses human Protein Tyrosine Phosphatase Receptor Type C (PTPRC), PTPRC (gene 5788) (UniProt P08575). Nature of the experiment: NVS_ENZ_hPTPRC: NovaScreen (NVS) Enzymatic Assay for human Protein Tyrosine Phosphatase Receptor Type C (PTPRC) (AID 2283212). The gist of the method: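 Yeast-extracted human PTPRC used in a cell-free colorimetric enzyme activity read-out, 1 h after dosing. Primary screen in duplicate at 25 uM; actives rerun in concentration-response up to 50 uM, DMSO as baseline.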

In experiment [16] the target is bovine Gamma-Aminobutyric Acid Type A Receptor BDZ, alpha 1 site (GABARa1), GABRA1 (gene 780973) (UniProt P08219). Nature of the experiment: NVS_LGIC_bGABARa1: NovaScreen (NVS) Ligand-Gated Ion Channel Assay for bovine Gamma-Aminobutyric Acid Type A Receptor BDZ, alpha 1 site (GABARa1) (AID 2283321). In outline: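 Radioligand competition binding on bovine cortical membranes, 0.75 h, filter-based scintillation counting. Primary single concentration 25 uM in duplicate; actives rerun in concentration-response to 50 uM max. Loss of signal fitted versus DMSO.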

human Phosphatase and Tensin Homolog (PTEN), PTEN (gene 5728), sequence (P60484 whole entry, looked up): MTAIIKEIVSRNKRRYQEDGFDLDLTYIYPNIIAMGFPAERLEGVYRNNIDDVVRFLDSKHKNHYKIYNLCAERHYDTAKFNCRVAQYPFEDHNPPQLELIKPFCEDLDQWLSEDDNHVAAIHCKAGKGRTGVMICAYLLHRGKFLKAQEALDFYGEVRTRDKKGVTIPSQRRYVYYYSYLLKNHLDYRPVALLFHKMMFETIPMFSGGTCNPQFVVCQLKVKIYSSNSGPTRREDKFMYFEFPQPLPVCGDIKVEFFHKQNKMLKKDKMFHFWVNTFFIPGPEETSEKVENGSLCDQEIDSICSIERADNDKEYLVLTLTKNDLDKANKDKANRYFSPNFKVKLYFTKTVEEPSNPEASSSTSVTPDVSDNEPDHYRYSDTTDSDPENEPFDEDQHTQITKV
human Epidermal Growth Factor Receptor (EGFR), EGFR (gene 1956), sequence (P00533 whole entry, looked up): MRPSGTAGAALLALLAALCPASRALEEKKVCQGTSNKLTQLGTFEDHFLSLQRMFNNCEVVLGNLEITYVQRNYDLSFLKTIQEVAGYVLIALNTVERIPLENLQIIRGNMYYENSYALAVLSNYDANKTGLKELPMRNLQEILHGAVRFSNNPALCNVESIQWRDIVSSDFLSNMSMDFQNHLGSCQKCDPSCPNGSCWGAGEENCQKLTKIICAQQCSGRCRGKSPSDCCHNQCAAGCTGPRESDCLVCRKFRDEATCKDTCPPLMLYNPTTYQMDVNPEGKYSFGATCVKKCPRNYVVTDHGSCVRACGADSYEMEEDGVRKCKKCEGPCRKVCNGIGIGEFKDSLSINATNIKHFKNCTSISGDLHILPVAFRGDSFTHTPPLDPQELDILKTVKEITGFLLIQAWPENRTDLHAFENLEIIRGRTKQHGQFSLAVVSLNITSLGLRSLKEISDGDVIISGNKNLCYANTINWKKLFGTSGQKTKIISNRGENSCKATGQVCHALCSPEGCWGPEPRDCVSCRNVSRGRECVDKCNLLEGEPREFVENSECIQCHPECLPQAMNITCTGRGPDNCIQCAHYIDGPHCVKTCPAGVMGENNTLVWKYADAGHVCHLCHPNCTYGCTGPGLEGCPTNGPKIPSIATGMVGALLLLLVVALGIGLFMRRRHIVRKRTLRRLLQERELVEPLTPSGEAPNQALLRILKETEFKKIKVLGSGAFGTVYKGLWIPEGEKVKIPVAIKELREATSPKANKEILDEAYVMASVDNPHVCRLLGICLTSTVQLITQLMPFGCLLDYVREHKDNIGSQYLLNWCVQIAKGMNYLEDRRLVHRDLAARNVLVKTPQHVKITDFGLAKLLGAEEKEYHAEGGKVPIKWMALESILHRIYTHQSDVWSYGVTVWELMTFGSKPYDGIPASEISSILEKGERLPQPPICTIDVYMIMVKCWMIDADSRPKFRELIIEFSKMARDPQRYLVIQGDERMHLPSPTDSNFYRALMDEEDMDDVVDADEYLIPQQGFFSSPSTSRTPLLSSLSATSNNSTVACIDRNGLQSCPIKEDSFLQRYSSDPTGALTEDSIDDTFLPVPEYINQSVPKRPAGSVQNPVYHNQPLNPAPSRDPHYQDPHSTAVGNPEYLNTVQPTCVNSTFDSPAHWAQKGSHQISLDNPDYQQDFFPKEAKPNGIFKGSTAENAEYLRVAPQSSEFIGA
human Raf-1 Proto-Oncogene, serine/threonine Kinase (RAF1), RAF1 (gene 5894), sequence (P04049 whole entry, looked up): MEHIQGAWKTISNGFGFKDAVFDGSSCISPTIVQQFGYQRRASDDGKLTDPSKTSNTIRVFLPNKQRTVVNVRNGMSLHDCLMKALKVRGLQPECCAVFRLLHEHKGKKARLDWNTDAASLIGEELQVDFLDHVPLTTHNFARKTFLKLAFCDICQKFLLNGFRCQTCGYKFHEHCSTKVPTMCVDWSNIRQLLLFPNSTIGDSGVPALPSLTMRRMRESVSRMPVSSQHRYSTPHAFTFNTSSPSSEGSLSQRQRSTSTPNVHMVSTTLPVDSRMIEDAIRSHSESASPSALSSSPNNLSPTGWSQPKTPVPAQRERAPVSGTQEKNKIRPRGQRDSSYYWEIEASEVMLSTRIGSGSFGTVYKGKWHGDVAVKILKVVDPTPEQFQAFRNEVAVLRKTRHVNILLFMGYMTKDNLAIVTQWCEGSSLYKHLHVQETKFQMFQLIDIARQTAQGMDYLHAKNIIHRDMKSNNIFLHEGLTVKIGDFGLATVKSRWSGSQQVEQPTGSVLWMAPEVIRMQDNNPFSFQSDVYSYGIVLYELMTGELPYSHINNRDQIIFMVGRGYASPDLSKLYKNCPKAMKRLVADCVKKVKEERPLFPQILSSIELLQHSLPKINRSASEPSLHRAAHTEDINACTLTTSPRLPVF
human Protein Tyrosine Phosphatase Non-receptor Type 2 (PTPN2), PTPN2 (gene 5771), sequence (P17706 whole entry, looked up): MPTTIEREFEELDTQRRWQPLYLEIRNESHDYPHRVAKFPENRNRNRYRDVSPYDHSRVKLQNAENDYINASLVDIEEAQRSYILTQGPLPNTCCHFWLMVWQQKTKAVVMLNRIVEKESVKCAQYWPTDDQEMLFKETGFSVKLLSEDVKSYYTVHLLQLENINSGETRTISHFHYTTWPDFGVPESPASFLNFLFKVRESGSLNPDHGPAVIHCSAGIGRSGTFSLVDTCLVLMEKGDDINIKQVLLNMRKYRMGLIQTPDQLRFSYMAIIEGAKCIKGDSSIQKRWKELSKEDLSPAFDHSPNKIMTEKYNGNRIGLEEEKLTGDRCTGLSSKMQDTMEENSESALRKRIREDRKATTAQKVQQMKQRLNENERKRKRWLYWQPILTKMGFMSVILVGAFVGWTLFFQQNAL
human Aurora Kinase A - serine/threonine-protein Kinase 6 (AurA), AURKA (gene 6790), sequence (O14965 whole entry, looked up): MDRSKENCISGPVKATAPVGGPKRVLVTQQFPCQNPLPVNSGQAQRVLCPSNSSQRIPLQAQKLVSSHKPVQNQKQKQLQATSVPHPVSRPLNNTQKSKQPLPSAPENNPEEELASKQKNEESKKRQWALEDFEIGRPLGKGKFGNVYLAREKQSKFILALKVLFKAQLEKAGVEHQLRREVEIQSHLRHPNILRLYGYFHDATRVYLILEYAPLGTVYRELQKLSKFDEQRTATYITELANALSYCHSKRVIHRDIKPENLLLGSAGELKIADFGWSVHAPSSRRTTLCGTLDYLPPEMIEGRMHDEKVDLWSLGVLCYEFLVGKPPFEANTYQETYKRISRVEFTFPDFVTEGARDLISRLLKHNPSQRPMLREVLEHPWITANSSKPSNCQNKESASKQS
human Tyrosine Protein Kinase Receptor Tie-2 (Tie2), TEK (gene 7010), sequence (Q02763 whole entry, looked up): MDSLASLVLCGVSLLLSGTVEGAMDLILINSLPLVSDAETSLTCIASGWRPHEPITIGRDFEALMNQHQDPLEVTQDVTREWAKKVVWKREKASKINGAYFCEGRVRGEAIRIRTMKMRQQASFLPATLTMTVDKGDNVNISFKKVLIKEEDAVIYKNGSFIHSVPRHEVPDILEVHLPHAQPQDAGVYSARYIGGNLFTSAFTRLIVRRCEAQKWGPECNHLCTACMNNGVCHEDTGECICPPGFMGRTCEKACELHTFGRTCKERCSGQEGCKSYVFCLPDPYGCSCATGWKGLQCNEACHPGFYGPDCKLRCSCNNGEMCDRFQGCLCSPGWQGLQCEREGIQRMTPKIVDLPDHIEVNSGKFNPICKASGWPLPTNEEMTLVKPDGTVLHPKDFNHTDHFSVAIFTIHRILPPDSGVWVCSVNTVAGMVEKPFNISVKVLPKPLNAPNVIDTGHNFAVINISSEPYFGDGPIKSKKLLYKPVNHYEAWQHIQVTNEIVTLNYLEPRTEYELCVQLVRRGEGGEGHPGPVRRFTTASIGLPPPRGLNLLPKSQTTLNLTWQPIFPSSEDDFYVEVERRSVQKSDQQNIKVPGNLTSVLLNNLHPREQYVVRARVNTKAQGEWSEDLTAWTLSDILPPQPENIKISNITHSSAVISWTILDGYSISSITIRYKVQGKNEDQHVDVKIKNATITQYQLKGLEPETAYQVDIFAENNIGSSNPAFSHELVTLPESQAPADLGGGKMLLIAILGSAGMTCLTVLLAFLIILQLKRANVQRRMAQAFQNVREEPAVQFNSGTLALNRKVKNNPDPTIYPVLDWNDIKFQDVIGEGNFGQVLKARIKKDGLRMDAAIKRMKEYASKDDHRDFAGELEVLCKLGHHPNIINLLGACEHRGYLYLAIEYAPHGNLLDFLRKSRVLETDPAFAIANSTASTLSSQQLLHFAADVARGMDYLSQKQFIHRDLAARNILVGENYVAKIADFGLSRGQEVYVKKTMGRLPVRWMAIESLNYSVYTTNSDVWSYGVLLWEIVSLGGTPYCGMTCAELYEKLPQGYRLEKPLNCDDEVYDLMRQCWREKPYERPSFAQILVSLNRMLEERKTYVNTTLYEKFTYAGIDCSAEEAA
human Fibroblast Growth Factor Receptor 1 (FGFR1), FGFR1 (gene 2260), sequence (P11362 whole entry, looked up): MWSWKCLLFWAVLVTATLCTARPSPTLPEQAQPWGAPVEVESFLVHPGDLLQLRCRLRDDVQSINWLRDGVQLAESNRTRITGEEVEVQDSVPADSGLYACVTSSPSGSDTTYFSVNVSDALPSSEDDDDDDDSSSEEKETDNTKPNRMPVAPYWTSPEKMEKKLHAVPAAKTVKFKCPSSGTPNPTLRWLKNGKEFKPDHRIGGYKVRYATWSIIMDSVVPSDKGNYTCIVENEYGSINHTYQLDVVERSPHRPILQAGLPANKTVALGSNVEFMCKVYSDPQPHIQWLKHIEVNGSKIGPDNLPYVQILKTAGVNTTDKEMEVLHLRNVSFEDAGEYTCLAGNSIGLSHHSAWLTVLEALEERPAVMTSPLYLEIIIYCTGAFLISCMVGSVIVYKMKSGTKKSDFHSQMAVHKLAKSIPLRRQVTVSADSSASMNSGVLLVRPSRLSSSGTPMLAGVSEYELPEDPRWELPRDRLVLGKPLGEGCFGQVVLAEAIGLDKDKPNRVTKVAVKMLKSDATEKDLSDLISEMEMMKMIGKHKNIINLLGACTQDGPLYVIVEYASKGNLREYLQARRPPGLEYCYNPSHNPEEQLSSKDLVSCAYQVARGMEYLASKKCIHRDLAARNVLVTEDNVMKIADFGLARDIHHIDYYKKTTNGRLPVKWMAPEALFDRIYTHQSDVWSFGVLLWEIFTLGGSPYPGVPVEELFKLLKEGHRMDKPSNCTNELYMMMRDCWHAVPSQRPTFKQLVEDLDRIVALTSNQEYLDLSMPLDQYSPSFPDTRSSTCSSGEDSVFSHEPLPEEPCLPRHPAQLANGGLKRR

Regarding `OCCOCCOCCO`, the result in experiment [1], in experiment [2] and in experiment [3] was inactive.

Turning to `O=c1[nH]cnc2c1ncn2[C@H]1CC[C@@H](CO)O1`, the call in experiment [1], in experiment [4], in [5], in experiment [2], in experiment [6] and in [7] was inactive.

Take `COCCO`: the compound was called inactive in [5].

For orientation: AC50 means the concentration at which the activity in the assay is half-maximal. For `O=C(O)Cc1cc(I)c(Oc2ccc(O)c(I)c2)c(I)c1`, the AC50 in experiment [1] was 1.37 µM (active). The compound was classed as inactive in experiment [4], in [8], in experiment [9] and in experiment [10].

In the case of `OCCC(F)(F)C(F)(F)C(F)(F)C(F)(F)C(F)(F)C(F)(F)F`, the outcome in experiment [5], in experiment [11], in experiment [12] and in [13] was inactive.

With `[O-]n1ccccc1=S.[O-]n1ccccc1=S.[Zn+2]`, the compound was called inactive in experiment [5] and in experiment [7].

As to `NC=O`, the outcome in experiment [4] was inactive.

Turning to `Cc1ccc2ncccc2c1`, the outcome in experiment [4], in experiment [8], in [2], in [9] and in [7] was inactive.

`Clc1nc(Cl)c(Cl)c(Cl)c1Cl`: the outcome in experiment [5], in experiment [9], in experiment [12] and in experiment [10] was inactive.

Regarding `O=C(O)C1(C(=O)Nc2ccc(Cl)cc2Cl)CC1`, the AC50 was 16.3 µM (active) in experiment [1], 18.3 µM (active) in experiment [5], 3.91 µM (active) in [2] and 10.1 µM (active) in [6]. Further, the compound was classed as inactive in [7] and in experiment [14].

As to `COc1c(Cl)ccc(Cl)c1C(=O)O`, in experiment [4], the compound was called inactive.

As for `CCOC(=O)C(C)(C)Oc1ccc(Cl)cc1`, the compound was called inactive in experiment [1], in experiment [5], in experiment [15] and in experiment [7]. The concentration at half-maximal activity (AC50) in experiment [6] is 0.218 µM (active); in [16], 25 µM (active).

Turning to `c1ccc2ccccc2c1`, the compound was called inactive in experiment [1] and in [2].

Regarding `CC(=O)Oc1ccccc1C(=O)O`, in experiment [4], the call was inactive.

(Values after PubChem BioAssay (EPA / NIEHS).)
